MITF inh = blocks human microphthalmia-associated transcription factor. O75030. AlphaScreen MITF homodimerization, bead proximity signal. inhibition, % at 2.6 µM. actives 0.91% (n = 650,000). AID 1259374; in the data active = inhibition above about 50%
Target sequence (O75030 whole entry, looked up): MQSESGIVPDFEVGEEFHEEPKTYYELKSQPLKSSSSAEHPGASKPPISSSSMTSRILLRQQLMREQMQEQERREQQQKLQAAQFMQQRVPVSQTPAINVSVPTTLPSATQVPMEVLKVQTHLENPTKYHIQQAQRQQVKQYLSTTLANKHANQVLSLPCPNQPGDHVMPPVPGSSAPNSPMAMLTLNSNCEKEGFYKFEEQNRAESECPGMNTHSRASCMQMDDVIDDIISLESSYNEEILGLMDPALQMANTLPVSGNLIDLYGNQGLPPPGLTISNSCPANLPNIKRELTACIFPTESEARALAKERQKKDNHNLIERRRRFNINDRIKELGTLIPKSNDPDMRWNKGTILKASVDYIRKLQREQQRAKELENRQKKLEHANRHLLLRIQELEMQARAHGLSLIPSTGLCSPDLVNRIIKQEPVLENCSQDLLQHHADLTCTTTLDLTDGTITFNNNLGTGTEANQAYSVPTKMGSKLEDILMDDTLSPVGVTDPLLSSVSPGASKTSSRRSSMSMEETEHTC
TEAD-YAP block = TEAD-YAP interaction inhibition | HEK-TIYL cells, TEAD-Gal4/YAP UAS-luciferase luminescence | inhibition, % at 9.12 µM | actives 1.4% (n = 640,000); in the data active = inhibition above about 32%
FBW7 activator = human FBW7 E3 ligase activation, primary screen; Q969H0; AlphaScreen FBW7–phospho-cyclin E peptide binding, activator screen; normalized activity (activation), % at 26.1 µM; actives 0.13% (n = 650,000); in the data active = normalized activity above about 1.9%;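 also: purified mutant Fbw7 with reduced substrate affinity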
GPR151 ag = activators of human GPR151 | AID 1508602 | Q8TDV0 | actives 1% (n = 650,000) | PathHunter beta-arrestin GPR151 cells, luminescence | activation, % at 11.2 µM; in the data active = activation above about 4.9%
Large screens that a line does not name were inactive. In the library only some 3.5% were active in any assay of this set; here they are far more common.

CC(C)c1ccc(N/C=C/C(=O)c2ccco2)cc1	TEAD-YAP block 78
COc1ccc(Cl)cc1NC(=O)CSc1nnc2n1CCN2c1ccc(F)cc1	none
Cc1ccn2cc(C(=O)Nc3cccc(F)c3)nc2c1	TEAD-YAP block 58
CC(C)(C)C(=O)Nc1ccc(NC(=O)c2cccs2)nc1	TEAD-YAP block 94
COCCCNC(=O)Cc1cn(C)c2ccccc12	none
COc1ccc(Nc2ccc(-c3ccc(C=O)cc3)cn2)cn1	none
COc1ccc2oc(-c3ccccc3)c(C(=O)O)c2c1	none
CCC(=O)Nc1ccc2oc(-c3ccccc3F)nc2c1	TEAD-YAP block 39
CCc1cc2cc3c(cc2nc1SCC(=O)NC(C)(C)C)OCO3	TEAD-YAP block 38
O=[N+]([O-])c1cc(S(=O)(=O)N/N=C/c2ccc(O)c(O)c2O)ccc1Cl	MITF inh 55
NC(=O)c1cc(S(=O)(=O)Nc2cccc(Br)c2)ccc1O	none
O=C(c1cc([N+](=O)[O-])cc([N+](=O)[O-])c1)n1cnc2ccccc21	none
COc1cc(OC)c(OC)cc1/C=N/Nc1ccccn1	none
O=C1N(c2ccccc2)C[C@@H]2C[C@@H](c3cnc(N4CCOCC4)s3)N3CCC[C@@]123	none
Cc1cc(Cl)c(OCCCN2CCNCC2)c(Br)c1	none
COc1ccc(C(=O)NNC(=O)Cc2cccc3ccccc23)cc1	none
O=C(Cc1cccc2ccccc12)N/N=C/c1ccc([N+](=O)[O-])c(O)c1	none
Cc1ccc(S(=O)(=O)N2CCc3[nH]c4ccccc4c3C2)cc1	none
O=[N+]([O-])c1ccc(Sc2nnnn2-c2ccccc2)c(Cl)c1	TEAD-YAP block 34.4
CN(c1ccccc1)c1ccc(C2NN=C(c3ccccc3)S2)cc1 (stereo unspecified)	FBW7 activator 2.1
Nc1nc(NCc2ccccc2)cc(N2CCCC2CO)n1 (stereo unspecified)	TEAD-YAP block 45
Cn1ccc(-c2ccccc2Nc2ccnc(Nc3ccc(N4CCOCC4)cc3)c2)n1	TEAD-YAP block 46.9
CC(C(=O)Nc1ccccn1)N1Cc2ccccc2C1=O (stereo unspecified)	TEAD-YAP block 48.2
COc1ccc2c(c1)CCCN2C(=O)c1cc(OC)c(OC)c(OC)c1	TEAD-YAP block 45.1
O=C(Nc1ccc(-c2nc3ccccc3c(=O)o2)cc1)C1CC1	TEAD-YAP block 48
CC(=O)c1ccc(OCC(=O)NCC2Cc3c(F)ccc(-c4ccncc4)c3O2)cc1 (stereo unspecified)	TEAD-YAP block 33
CS(=O)(=O)Nc1cccc(-c2ccnc(Nc3ccc(-n4cncn4)cc3)n2)c1	TEAD-YAP block 91
CC(C)Oc1ccc(C(=O)NCCCCCC(=O)O)cc1	TEAD-YAP block 39.1
CCN1CCN(Cc2ccc(OCc3ccccc3)c(OC)c2)CC1	none
Oc1c(C(Nc2ccccn2)c2ccccc2F)ccc2cccnc12 (stereo unspecified)	TEAD-YAP block 84
COCCn1c(SCC(=O)NC2CCCC2)nnc1-c1ccncc1	none
Cc1c(C(=O)O)ccc2c1N[C@@H](c1cccc(Cl)c1)[C@H]1CC=C[C@@H]21	MITF inh 76
CCc1ccccc1Nc1nc(N)nc(Cn2nnc(-c3ccccc3)n2)n1	TEAD-YAP block 39
CCOC(=O)c1ccccc1NC(=O)CSc1n[nH]c(N)n1	none
Cc1ccc(N2CC(NC(=O)NCCc3c[nH]c4ccccc34)CC2=O)cc1 (stereo unspecified)	none
CC(Sc1nnc(-c2ccncc2)o1)C(N)=O (stereo unspecified)	none
CNc1cc(N2CCN(S(=O)(=O)c3ccccc3)CC2)ccc1[N+](=O)[O-]	none
CS(=O)(=O)c1ccccc1CN1CCC(c2nnc(-c3ccc(F)cc3)o2)CC1	none
Cc1[nH]n2c(=O)cc(C(C)(C)C)nc2c1-c1cccs1	TEAD-YAP block 49.6
CCOc1ccc(C(=S)N2CCOCC2)c(OCC)c1	none
CC(=O)N(CN1C(=O)c2ccc(Br)cc2C1=O)c1cccc(C(=O)O)c1	none
CC(C)(C)c1ccc(O)c(/C=N/NC(=O)c2ccc3c(c2)OCCO3)c1	TEAD-YAP block 44.8
COc1ccc(C2C(C(=O)O)c3ccccc3C(=O)N2C)cc1OC (stereo unspecified)	none
N#Cc1c(-c2ccc(Cl)cc2)cc(-c2cccs2)nc1SCC(=O)c1cccs1	none
COc1ccc(S(=O)(=O)NCCc2csc(-c3ccccc3)n2)cc1	none
NC(=O)C1CCN(C(c2ccc(Cl)cc2)c2nnnn2C2CCCCC2)CC1 (stereo unspecified)	none
COc1ccc(NC(=O)CSc2nc3c(sc(=S)n3-c3ccccc3C)c(=O)n2-c2ccccc2F)c(OC)c1	none
Cc1nc(C)n(-c2ccc(Nc3ncc4ccc(-c5cnn(C)c5)nc4n3)cc2)n1	TEAD-YAP block 72
CCCNc1nc(Nc2ccc(N3CCOCC3)cc2)nc2c1ncn2-c1ccsc1	TEAD-YAP block 47
O=C1c2ccncc2C(=O)N1CNc1ccc(Br)cc1	none
NC(=O)c1ccc(-c2nc(NCCCN3CCCC3=O)c3ncn(-c4ccsc4)c3n2)cc1	TEAD-YAP block 49
CC(C)c1ccc(C(=O)Nc2ccccc2C#N)cc1	none
COc1cc(C(=O)N2N=C(c3ccccc3)CC2c2ccccc2)cc(OC)c1OC (stereo unspecified)	TEAD-YAP block 53.3
COc1ccc(NC(=O)/C(C#N)=C\c2ccccc2O)cc1	TEAD-YAP block 39.7
Cc1ccc(CNc2nc(CN(C)C3CCOC3)nc3ccccc23)cc1 (stereo unspecified)	none
Oc1c(C(Nc2cccc(Cl)c2)c2ccncc2)ccc2cccnc12 (stereo unspecified)	MITF inh 103
CN(Cc1ccccc1)c1ccnc2c(-c3cccc(O)c3)cnn12	TEAD-YAP block 90
C/C(=N\Nc1nc2ccccc2s1)c1ccc(F)cc1	TEAD-YAP block 34
S=C(NNc1nc(N2CCCC2)nc(N2CCCC2)n1)NC1CCCCC1	TEAD-YAP block 39
COc1ccccc1NC(=O)Cc1noc(CSc2nnc(-c3ccccc3)o2)n1	FBW7 activator 4.5
Cc1cc(C(=O)CN2C(=O)C3CC=CCC3C2=O)c(C)n1CC1CCCO1 (stereo unspecified)	TEAD-YAP block 36
N#Cc1c(-c2ccccc2F)c(C#N)c2nc3ccccc3n2c1N	TEAD-YAP block 42.1
Cc1ccc(-n2ncc3c(N4CCCC4)ncnc32)cc1	TEAD-YAP block 48
CCn1c(SCCCc2ccccc2)nc2c1c(=O)[nH]c(=O)n2C	none
COc1ccc(-n2nc3c(c2NC(=O)c2cccc(OC)c2)CS(=O)(=O)C3)cc1	none
Cc1ccc(-n2[nH]c(C)c(C=Nc3cccc(C(F)(F)F)c3)c2=O)cc1C	none
CCc1cc2c(=O)c(-c3ccc4c(c3)OCCO4)coc2cc1OCC(=O)O	TEAD-YAP block 87
CC(C)CCOc1ccc(C(=O)NCCCCCC(=O)O)cc1	TEAD-YAP block 38.3
N#Cc1c(NC(=O)CCc2ccccc2)sc2c1CCC2	TEAD-YAP block 39
COc1ccc(C2C(C(=O)OCCc3ccccc3)=C(C)NC3=C2C(=O)CCC3)cc1OC (stereo unspecified)	none
Cc1nc(N2CCCC2)c2cc(C)sc2n1	none

Screens: PubChem BioAssay, The Scripps Research Institute Molecular Screening Center
